Assay results: PubChem BioAssay
Activity calls are given as the source filed them. Unless noted, no rule for the calls is given here.

Experiments:
[1] = test system: Wnt5a (protein binding on small-molecule microarray); assay: small molecules binding Wnt5a protein – biophysical, small-molecule microarray, 635/667 nm fluorescence, primary screen (AID 1142); conditions: 635 nm fluorescence, higher = more signal;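 also: fluorescence read at 667 nm with signal to noise per printed feature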
[2] = ATP-based viability of Huh7 replicon cells – cell-based, CellTiter-Glo luminescence, basal, 48 h, cytotoxicity control for HCV replication inhibitor project, primary screen (AID 1143); conditions: higher = more signal, called active from +8 up or from −8 down;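 also: Huh7 hepatoma cells carrying a hepatitis C replication reporter with no stimulus; test concentration not given here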
[3] = Pseudomonas biofilm growth suppression – PAO1 strain, BacTiter-Glo luminescence, LB-PBS, primary screen (AID 1144); conditions: P. aeruginosa PAO1 biofilm, 12 h, higher = more signal
[4] = basal CRE-LacZ reporter activity in PC12 – cell-based, unstimulated, primary screen (AID 1145); conditions: no forskolin, luminescence, 4.5 h, higher = more signal, called active from +8 up or from −8 down
[5] = forskolin-driven CRE-LacZ activity in PC12 – cell-based, CRE-LacZ reporter, forskolin-stimulated, primary screen (AID 1146); conditions: luminescence, 4.5 h, higher = more signal, called active from +8 up or from −8 down;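 also: PC12 cells with 6xCRE LacZ reporter stimulated by forskolin 10 µM; beta-galactosidase reporter signal reflecting CREB driven transcription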
[6] = target: Streptavidin (Streptomyces avidinii) (UniProt P22629); assay: compounds binding control protein streptavidin – biophysical, small-molecule microarray, 635/667 nm fluorescence, artefact control for SMM compound annotation, primary screen (AID 1147); conditions: higher = more signal;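 also: signal reflects streptavidin binding to arrayed compounds as a control protein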
Streptavidin (Streptomyces avidinii), sequence (P22629 whole entry, looked up): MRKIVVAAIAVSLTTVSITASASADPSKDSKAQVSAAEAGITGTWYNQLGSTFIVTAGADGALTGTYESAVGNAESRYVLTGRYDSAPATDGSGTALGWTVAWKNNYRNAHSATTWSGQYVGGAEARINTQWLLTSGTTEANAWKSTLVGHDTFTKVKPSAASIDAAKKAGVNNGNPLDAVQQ

[7] = probe aInhba binding on compound microarray – biochemical, small-molecule microarray, 635/667 nm fluorescence, primary screen (AID 1148); conditions: higher = more signal;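 also: score merges 667nm spot fluorescence with signal-to-noise for antibody binding to printed compounds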
Torsin-1A (Homo sapiens) [8] = target: Torsin-1A (Homo sapiens) (UniProt O14656); assay: TOR1A wild-type binding on microarray – cell lysate, small-molecule microarray, lysate, 635/667 nm, primary screen (AID 1149); conditions: COS7 hTOR1A-WT lysate, 635 nm fluorescence, higher = more signal
Torsin-1A (Homo sapiens), sequence (O14656 whole entry, looked up): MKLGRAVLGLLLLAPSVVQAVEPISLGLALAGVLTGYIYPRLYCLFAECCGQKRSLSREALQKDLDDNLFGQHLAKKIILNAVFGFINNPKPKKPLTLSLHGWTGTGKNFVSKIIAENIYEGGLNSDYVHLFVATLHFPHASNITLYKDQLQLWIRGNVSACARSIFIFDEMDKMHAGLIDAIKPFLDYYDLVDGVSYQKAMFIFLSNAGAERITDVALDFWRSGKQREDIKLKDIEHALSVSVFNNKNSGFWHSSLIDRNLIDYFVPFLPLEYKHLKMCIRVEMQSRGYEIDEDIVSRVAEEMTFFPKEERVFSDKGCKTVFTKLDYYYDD

Torsin-1A (Homo sapiens) [9] = target: Torsin-1A (Homo sapiens) (UniProt O14656); assay: torsin A mutant lysate binding on microarrays – cell lysate, small-molecule microarray, COS7 lysate, 635/667 nm fluorescence, primary screen (AID 1150); conditions: COS7 hTOR1A mutant lysate, 635 nm fluorescence, higher = more signal;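 also: score pools 667 nm emission and signal to noise measuring lysate protein binding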
[10] = test system: Sonic hedgehog protein (Shh); assay: Sonic hedgehog microarray binding compounds – biochemical, small-molecule microarray, 635/667 nm fluorescence, primary screen (AID 1151); conditions: 635 nm fluorescence, higher = more signal;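 also: Shh protein binding to compounds spotted on small-molecule microarray slides; score combines spot fluorescence intensity with signal-to-noise across triplicate slides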

Row | Compound | composite z-score [1] | z-score [2] | z-score [3] | z-score [4] | z-score [5] | composite z-score [6] | composite z-score [7] | composite z-score (Torsin-1A (Homo sapiens) [8]) | composite z-score (Torsin-1A (Homo sapiens) [9]) | composite z-score [10]
1 | COCCOC(=O)N1C(=O)[C@@]2(c3cc(C#CC4(O)CCCCCC4)ccc31)[C@H](c1ccc(OCCO)cc1)N1[C@H](c3ccccc3)[C@H](c3ccccc3)OC(=O)[C@H]1[C@@H]2C(N)=O | 0.437 | -4.15 (inactive) | 0.323 (inactive) | 0.468 (inactive) | 0.595 (inactive) | 0.213 | 0.0804 | 0.974 | 0.861 | 1.33
2 | CCCCC(O)C1C=CC2C(=O)NC(=O)C2N1Nc1ccc(Cl)cc1Cl (stereo not given) | -0.188 | -1.19 (inactive) | -0.441 (inactive) | 0.819 (inactive) | -0.123 (inactive) | 0.27 | 0.166 | -0.58 | 0.571 | -0.614
3 | COC(=O)[C@@]1(Cc2ccc(OC)cc2)[C@@H]2[C@@H](CC(=O)[C@H]2CC(=O)C(=O)N2CCCC2)CN1C(=O)c1ccccc1 | 2.07 | -2.82 (inactive) | -0.98 (inactive) | 0.779 (inactive) | -0.013 (inactive) | 1.7 | 1.69 | 0.774 | 1.27 | -0.566
4 | COC(=O)[C@]1(CO)N=C(c2ccc(OCCCO)cc2)O[C@@H]1c1ccccc1CN=[N+]=[N-] | -0.0408 | -0.394 (inactive) | 1.34 (inactive) | 0.643 (inactive) | 0.224 (inactive) | -0.447 | -0.154 | -0.208 | 0.518 | 0.583
5 | C#CCN=C(N)N | 0.0311 | -0.347 (inactive) | 0.214 (inactive) | -0.0247 (inactive) | -0.055 (inactive) | 0.314 | 0.0797 | 1.7 | 0.832 | 0.666
6 | COC(=O)[C@@]1(Cc2ccccc2)[C@@H]2[C@@H](CC(=O)[C@H]2CC(=O)C(=O)N(C)C)CN1C(=O)c1ccccc1 | -0.087 | -0.0162 (inactive) | -0.621 (inactive) | 0.201 (inactive) | 0.983 (inactive) | 0.315 | -0.0963 | -0.115 | 0.417 | -0.829
7 | C#CCN(C/C=C/c1ccccc1)[C@H](CO[Si](C)(C)C(C)(C)C)c1ccccc1 | -0.276 | -0.832 (inactive) | 0.221 (inactive) | -0.0487 (inactive) | -0.626 (inactive) | -0.531 | -0.0719 | -0.805 | -0.239 | 0.0896
8 | O=C1N(CCS(=O)(=O)c2ccccc2)c2ccccc2[C@@H]2OC(c3ccc(OCCCO)cc3)=N[C@]12CCS(=O)(=O)c1ccccc1 | 0.277 | -1.35 (inactive) | 0.647 (inactive) | 2.41 (inactive) | 0.103 (inactive) | 1.12 | 0.103 | 0.741 | 1.43 | 1.3
9 | C=CC[C@@]1(C(=O)N(C)C)N=C(c2ccc(OCCCO)cc2)O[C@@H]1c1ccccc1 | 0.919 | -1.45 (inactive) | 0.442 (inactive) | 0.652 (inactive) | 0.535 (inactive) | -0.232 | 0.496 | 0.986 | 0.571 | -0.0763
10 | Cc1ccc(S[C@]2(C(=O)NCC(F)(F)F)CC(=O)N(C3CCCCC3)[C@@H]2c2ccc(CO)cc2)cc1 | 0.0911 | -1.09 (inactive) | 0.12 (inactive) | -0.529 (inactive) | -0.147 (inactive) | -0.777 | -0.176 | 0.118 | 1.06 | -0.121
11 | COCCOC(=O)N1C(=O)[C@@]2(c3cc(C#CC4=CCCCC4)ccc31)[C@H](c1ccc(OCCO)cc1)N1[C@H](c3ccccc3)[C@H](c3ccccc3)OC(=O)[C@H]1[C@@H]2C(=O)N1CCCCCCC1 | 0.266 | -4.59 (inactive) | -1.17 (inactive) | -0.698 (inactive) | -1.13 (inactive) | 0.945 | 1.05 | 0.984 | 0.84 | 1.91
12 | C[N+](C)(C)CCCCCCNC(=O)[C@@H]1C[C@@H]2C(=O)N[C@@H](Cc3ccccc3)C(=O)N2[C@@H]1c1ccc(O)cc1 | 0.42 | -0.267 (inactive) | -0.409 (inactive) | -0.805 (inactive) | -0.327 (inactive) | -0.0442 | -0.0039 | 1.26 | 0.984 | 2.07
